The text below walks through data of PMC5540273 (PLoS ONE, 2017).

Among the test systems are KIT-autoinhibited; KIT; LATS1; LATS2; LCK; LIMK1; LIMK2; LRRK2; LTK; LYN; MAK; MAP3K15; MAP3K1; MAP3K2; MAP3K3.
Conditions in all cases: concentration: 1 μM, replicates: in singlicate; n = 1
For the next assay, the system named is T1, JNK2.
T1 construct: gene MAPK9

The next assay relates to T2, JNK3.
T2 construct: gene MAPK10

Another assay has as its system T3, LKB1.
T3 construct: gene STK11

The subject of the next assay is T4, LOK.
T4 construct: gene STK10

A further assay concerns T5, LZK.
T5 construct: gene MAP3K13
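Also: KINOMEscan kinase panel screen.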

In the case of `CCn1c(-c2nonc2N)nc2ccccc21` [SB-693162/GW549034], the “%Inh” value with JNK2 was 57%; with JNK3, 62%; in the assay with KIT-autoinhibited, 26%; in the assay on KIT it was 0%; with LATS1, 0%; in the assay on LATS2, 82%. The “%Inh” value is given as 12% in the assay on LCK; 0% in the assay on LIMK1; 0% in the assay on LIMK2; 0% in the assay on LKB1; 11% with LOK; 83% with LRRK2. Besides, the “%Inh” value in the assay with LTK is reported as 4%; in the assay on LYN it was 0%; in the assay with LZK it was 55%; in the assay with MAK, 0%; in the assay with MAP3K15, 54%; in the assay on MAP3K1 it was 46%. The “%Inh” value in the assay on MAP3K2 is on record as 25%; in the assay on MAP3K3 it was 31%.

With `Nc1ncnc2c1ncn2-c1ccc(Cl)cc1` [AH2635], the “%Inh” value is recorded as 0% in the assay on JNK2; 0% with JNK3; 0% in the assay on KIT-autoinhibited; 65% with KIT; 0% in the assay on LATS1; 24% in the assay with LATS2. The “%Inh” value is on record as 24% in the assay with LCK; 0% with LIMK1; 6% in the assay on LIMK2; 10% in the assay with LKB1; 0% in the assay on LOK; 0% with LRRK2. Besides, the “%Inh” value with LTK is given as 14%; in the assay with LYN it was 0%; in the assay on LZK, 27%; with MAK it was 8%; in the assay with MAP3K15 it was 0%; in the assay with MAP3K1, 0%. Also, the “%Inh” value with MAP3K2 and in the assay on MAP3K3 was 0% each time.

Take `Cl.NS(=O)(=O)c1cccc(Nc2cc(-c3ccc(F)cc3)n[nH]2)c1` [GW824645]: the “%Inh” value with JNK2 stood at 1%; in the assay with JNK3, 0%; in the assay with KIT-autoinhibited it was 35%; with KIT, 90%; with LATS1, 0%; in the assay with LATS2, 0%. Further, the “%Inh” value with LCK stood at 0%; in the assay on LIMK1, 0%; in the assay with LIMK2, 0%; in the assay with LKB1 it was 25%; with LOK, 0%; in the assay with LRRK2 it was 0%. The “%Inh” value in the assay with LTK is listed as 0%; in the assay with LYN, 0%; in the assay on LZK it was 0%; with MAK, 0%; in the assay with MAP3K15 it was 1%; in the assay with MAP3K1 it was 0%. Also, the “%Inh” value was determined as 22% in the assay on MAP3K2 and 0% in the assay on MAP3K3.

On to `Nc1nc(N)c2nc(-c3ccccc3)[nH]c2n1` [SKF-12778], for which the “%Inh” value was found to be 14% with JNK2; 8% in the assay on JNK3; 5% in the assay with KIT-autoinhibited; 21% in the assay with KIT; 0% with LATS1; 0% in the assay with LATS2. Further, the “%Inh” value is given as 19% with LCK; 0% in the assay with LIMK1; 3% with LIMK2; 0% in the assay with LKB1; 14% in the assay on LOK; 18% in the assay on LRRK2. In addition, the “%Inh” value with LTK worked out at 5%; in the assay with LYN, 3%; in the assay with LZK, 0%; with MAK, 3%; in the assay on MAP3K15, 12%; with MAP3K1, 9%. The “%Inh” value with MAP3K2 was determined as 26%; in the assay with MAP3K3, 13%.

Consider `CN1C(=O)C(Nc2cc(Cl)c(O)c(Cl)c2)=C(c2ccc(Cl)cc2)C1=O` [SB-404321], for which the “%Inh” value with JNK2 was found to be 19%; in the assay with JNK3 it was 15%; in the assay with KIT-autoinhibited, 26%; in the assay with KIT, 0%; with LATS1, 0%; in the assay with LATS2, 0%. Further, the “%Inh” value is listed as 0% in the assay on LCK; 0% in the assay with LIMK1; 0% in the assay on LIMK2; 32% in the assay on LKB1; 0% in the assay on LOK; 0% in the assay with LRRK2. Further, the “%Inh” value with LTK was determined as 0%; in the assay on LYN it was 24%; in the assay on LZK, 6%; in the assay with MAK it was 0%; in the assay with MAP3K15, 0%; in the assay on MAP3K1, 0%. Besides, the “%Inh” value in the assay on MAP3K2 and in the assay on MAP3K3 was 0% throughout.

For `Cc1nnc(-c2ccc3ncn(-c4ccc(S(C)=O)cc4)c3c2)o1` (centres unmarked), the “%Inh” value came out at 0% with JNK2; 0% with JNK3; 0% in the assay on KIT-autoinhibited; 29% with KIT; 43% in the assay with LATS1; 8% in the assay with LATS2. The “%Inh” value in the assay with LCK came out at 10%; with LIMK1, 19%; with LIMK2, 6%; with LKB1, 9%; in the assay on LOK, 4%; in the assay on LRRK2 it was 0%. Further, the “%Inh” value worked out at 0% in the assay with LTK; 8% in the assay on LYN; 0% in the assay with LZK; 0% in the assay on MAK; 0% in the assay with MAP3K15; 16% with MAP3K1. The “%Inh” value in the assay on MAP3K2 and with MAP3K3 was 0% throughout.

As for `COc1cc2nccc(Nc3ccc(OCc4ccc(NC(C)=O)cc4)cc3)c2cc1OC.Cl` [GW440135], the “%Inh” value came to 0% in the assay with JNK2; 0% in the assay on JNK3; 12% with KIT-autoinhibited; 100% in the assay with KIT; 0% in the assay on LATS1; 0% in the assay with LATS2. In addition, the “%Inh” value in the assay on LCK was found to be 22%; in the assay with LIMK1 it was 0%; in the assay with LIMK2 it was 0%; in the assay with LKB1, 0%; in the assay with LOK it was 0%; in the assay on LRRK2, 0%. Further, the “%Inh” value is recorded as 0% with LTK; 23% in the assay on LYN; 24% in the assay on LZK; 0% with MAK; 0% in the assay with MAP3K15; 0% with MAP3K1. Also, the “%Inh” value in the assay on MAP3K2 was found to be 18%; in the assay on MAP3K3, 0%.

`COC(=O)c1c(-c2ccccc2)c2cc(Br)ccc2c(=O)n1Cc1ccc(S(C)(=O)=O)cc1`: the “%Inh” value in the assay with JNK2 is 98.8%; with JNK3, 98.6%; in the assay on KIT-autoinhibited, 6%; in the assay with KIT it was 54%; in the assay on LATS1, 31%; with LATS2, 30%. The “%Inh” value amounted to 0% with LCK; 0% with LIMK1; 0% in the assay on LIMK2; 0% in the assay with LKB1; 6% in the assay with LOK; 11% in the assay with LRRK2. Further, the “%Inh” value stood at 9% in the assay on LTK; 14% with LYN; 33% in the assay on LZK; 34% with MAK; 26% in the assay with MAP3K15; 27% in the assay on MAP3K1. Besides, the “%Inh” value in the assay with MAP3K2 is on record as 0%; in the assay on MAP3K3 it was 32%.

On to `Fc1cccc(CSc2nnc(-c3ccc4c(c3)CCO4)o2)c1`, for which the “%Inh” value is listed as 4% in the assay on JNK2; 4% with JNK3; 6% in the assay with KIT-autoinhibited; 5% in the assay on KIT; 20% in the assay with LATS1; 31% with LATS2. Moreover, the “%Inh” value in the assay with LCK was determined as 0%; in the assay on LIMK1, 0%; in the assay on LIMK2, 0%; in the assay with LKB1, 16%; in the assay on LOK it was 9%; with LRRK2 it was 10%. The “%Inh” value with LTK came to 16%; with LYN, 19%; with LZK, 0%; in the assay with MAK, 5%; in the assay with MAP3K15, 15%; in the assay with MAP3K1, 26%. Further, the “%Inh” value in the assay on MAP3K2 and with MAP3K3 was 2% throughout.

For the compound `Cc1cccc(-c2cc(-c3c[nH]nc3-c3ccccn3)ccn2)c1` [GW679395], the “%Inh” value is listed as 66% in the assay on JNK2; 73% in the assay on JNK3; 0% in the assay on KIT-autoinhibited; 35% in the assay with KIT; 0% with LATS1; 3% in the assay on LATS2. Further, the “%Inh” value in the assay on LCK was 78%; in the assay with LIMK1 it was 0%; with LIMK2 it was 13%; in the assay on LKB1, 0%; in the assay on LOK, 0%; in the assay with LRRK2, 10%. Moreover, the “%Inh” value in the assay on LTK was 4%; in the assay on LYN it was 0%; with LZK it was 12%; with MAK it was 33%; in the assay on MAP3K15 it was 0%; in the assay on MAP3K1 it was 5%. Also, the “%Inh” value worked out at 6% with MAP3K2 and 0% in the assay on MAP3K3.
